# Assay outcomes deposited in PubChem by National Center for Advancing Translational Sciences (NCATS).
# The list is not random: actives were taken first. Their share in the collection is about 2.8%.
# HepG2 tox-1 – kills HepG2 cells in TGF-b inhibitor counter-screen | HepG2 CAGA-GFP viability, ATP luminescence, 18 h | Potency, µM (titrated, usually from 46.1 µM), inactives show at the highest dose activity change, negative = cytotoxicity, hits mostly cytotoxic | hit rate 0.76% among 410,000 | AID 588856
#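 HepG2 CAGA-GFP cells (1000/well, DMEM with 1% FBS) received compound, then TGF-beta at 500 pg/mL final, and were incubated 18 hours at 37 degrees C. Viability was read by CellTiter-Glo luminescence. Media-only wells were set as complete cell-killing and DMSO as no toxicity.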
# HTT cytoprotect – protects HTT-Q103 PC12 cells, measured by ATP | hit rate 0.14% among 230,000 | Potency, µM (top dose mostly 56.4 µM), without a hit: cytoprotection (ATP increase), usual class: activators | PC12 HTT-Q103 induced, cytoprotection, ATP luminescence, 40 h; further: % of control where 0% means no effect; nearly all actives have a fitted effect of over 45% in size
#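 Compounds added alongside 100 nM tebufenozide, which induces toxic Q103 huntingtin exon 1-GFP in stable PC12 cells; surviving cells quantified by luminescent ATP measurement. Medium: phenol red-free DMEM, 5% equine and 5% calf serum.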
# ATXN viability – cell viability loss in ATXN counter-screen; Potency, µM (top dose mostly 56.7 µM), actives largely listed as cytotoxic; S2 cells (HEK-293 line with an ATXN2-luciferase reporter) viability, CellTiter-Fluor protease fluorescence, 24 h; hit rate 0.49% among 400,000; further: nearly all actives have a fitted effect of over 40% in size
# HTT aggregate – mutant huntingtin aggregation inhibition | Potency, µM (highest dose often 46.1 µM), for inactives: at the top dose activity change, negative = inhibition, actives largely listed as inhibitors | hit rate 1.1% among 220,000 | PC12 HttQ103-GFP aggregates, Acumen cytometry, 40 h; further: on the % scale 0 is the no-effect control and ±100 the full control effect; nearly all actives have a fitted effect of over 60% in size
#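 Aggregates are detected as GFP objects 1–25 µm with signal 6 STDEV over background in lysates of induced PC12 cells. These carry Huntingtin exon 1 with 103 glutamines fused to GFP under an ecdysone promoter; compounds titrated.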
# TGFb SMAD3 inh – TGF-b pathway inhibition; AID 588855; Potency, µM (top dose mostly 46.1 µM), without a hit: at the highest dose activity, negative = inhibition, usual class: inhibitors; hit rate 1.2% among 410,000; HepG2 CAGA-GFP TGF-b/SMAD3 reporter, GFP fluorescence, 18 h; TGF-beta stimulated, 500 pg/mL final; further: on the % scale 0 is the no-effect control and ±100 the full control effect; nearly all actives have a fitted effect of over 65% in size
#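 GFP signal (ex488/em500-530) from TGF-beta-stimulated HEPG2 CAGA-GFP cells, 500 pg/mL final, 18 h at 37 degrees C in DMEM plus 1% FBS, normalized to unstimulated and DMSO-stimulated controls.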
# ATXN2 expr inh – inhibitors of ATXN2 expression. Potency, µM (titrated, usually from 57 µM), inactives show at the highest dose activity change, negative = inhibition, usual class: inhibitors. HEK-293 ATXN2-luciferase reporter, luminescence, 24 h. hit rate 0.72% among 360,000; further: on the % scale 0 is the no-effect control and ±100 the full control effect; nearly all actives have a fitted effect of over 55% in size
#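 ATXN2-luciferase reporter cells (luciferase flanked by upstream and downstream ATXN2 gene portions) were treated 24 h at 37 °C with compounds at up to 57 uM. SteadyGlo luminescence gave expression; GF-AFC fluorescence gave viability.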
# TGFb CAGA inh – TGF-b pathway inhibition, cherry-pick retest; shares compounds with TGFb SMAD3 inh; HepG2 CAGA-GFP TGF-b reporter, GFP fluorescence, 18 h; cells stimulated with TGF-beta, 500 pg/mL; Potency, µM (doses to about 46.1 µM), without a hit: at the top dose activity, negative = inhibition, hits mostly inhibitors; hit rate 63% among 1,600; further: on the % scale 0 is the no-effect control and ±100 the full control effect; nearly all actives have a fitted effect of over 65% in size
# HepG2 tox-2 – HepG2 cytotoxicity, TGF-b inhibitor counterscreen; shares compounds with TGFb SMAD3 inh; HepG2 CAGA-GFP viability, ATP luminescence, 18 h; cells stimulated with TGF-beta, 500 pg/mL; Potency, µM (titrated, usually from 46.1 µM), without a hit: top-dose activity, negative = cytotoxicity, hits mostly inhibitors; hit rate 27% among 1,600; AID 720535; further: on the % scale 0 is the no-effect control and ±100 the full control effect; nearly all actives have a fitted effect of over 70% in size
# TGFb CCL64 inh – TGF-b inhibition, CCL64 orthogonal assay; shares compounds with TGFb SMAD3 inh; CCL64 CAGA-GFP reporter, TGF-b stimulated, GFP fluorescence, 18 h; Potency, µM (highest dose often 46.1 µM), without a hit: at the highest dose activity, negative = inhibition, most hits filed as inhibitors; hit rate 41% among 1,600; AID 720536; further: nearly all actives have a fitted effect of over 65% in size
# COP TGFb inh – blocks TGF-b signaling in HepG2 COP reporter; shares compounds with TGFb SMAD3 inh; HepG2 COP-GFP TGF-b reporter, GFP fluorescence, 18 h; cells stimulated by added recombinant TGF-beta; Potency, µM (series often up to 46.1 µM), for the others: at the highest dose activity, negative = inhibition, actives largely listed as inhibitors; hit rate 3% among 1,600; further: nearly all actives have a fitted effect of over 70% in size
# An asterisk follows results filed as active; i = inactive; ? = inconclusive; . = not tested or not shown; [ ] = dose if it differs, or a comment. The call rests on the fitted dose curve; in most records, active means well fitted curve in the direction sought with a large enough effect; inconclusive means small, poorly fitted or top-dose-only effect, or another doubt; inactive means no such curve, though single readings can be large; an effect the other way counts as inactive or inconclusive. Potency means the concentration at half of the fitted maximal effect.
SMILES,HepG2 tox-1,HTT cytoprotect,ATXN viability,HTT aggregate,TGFb SMAD3 inh,ATXN2 expr inh,TGFb CAGA inh,HepG2 tox-2,TGFb CCL64 inh,COP TGFb inh
COc1ccc(-n2nnnc2C(c2ccccc2)N2CCC(n3c(=O)[nH]c4ccccc43)CC2)cc1 (stereo unspecified),-2%,.,?,.,8.9µM*,?,?,?,?,58%
C=C1C(O)[C@@H]2O[C@]3(CC[C@H](/C=C/C(C)[C@@H]4CC(C)=CC5(O[C@H](C[C@@](C)(O)C(=O)O)CCC5O)O4)O3)CC[C@H]2O[C@@H]1C(O)CC(C)[C@H]1OC2(CCCCO2)CCC1C (stereo partly specified),-71%,.,?,.,0.089µM*,0.32µM*,0.021µM*,0.052µM*,0.082µM*,?
COC(=O)C1=C(c2ccc(-c3ccccc3)c(F)c2)C[C@@H]2CC[C@H]1N2C(=O)NCc1ccco1,-16%,.,?,.,?,?,8.2µM*,?,?,58%
C[C@@H]1[C@@H](C)N1C[C@H](O)Cn1ccnc1[N+](=O)[O-] (stereo partly specified),.,-5%[10 µM],.,.,.,.,.,.,.,.
O=c1[nH]c2ccccc2n1C1CCN(C(c2cccc3ccccc23)c2nnnn2Cc2ccccc2)CC1 (stereo unspecified),-23%,.,?,.,16µM*,?,6.5µM*,-7%,?,2%
Cn1c(=O)c2[nH]cnc2n(C)c1=O.[CH2-][C@H](Cc1cccc2cc(C(=O)O)c(=O)oc12)OC.[Hg].[OH-],.,3%[10 µM],.,.,.,.,.,.,.,.
C[C@H]1C[C@@H](C)C(=O)[C@@H]([C@H](O)CC2CC(=O)NC(=O)C2)C1,-21%,-48%[10 µM],i,0.35µM*,0.71µM*,1.1µM*,1µM*,?,0.33µM*,25%
NS(=O)(=O)c1ccc(-c2ccc(C=C3C(=O)NC(=O)NC3=O)o2)cc1,-19%,.,i,.,3%,-2%,.,.,.,.
Cc1ncc([N+](=O)[O-])n1CCN=[N+]=[N-],.,-3%[10 µM],.,.,.,.,.,.,.,.
COc1ccc(-n2nnnc2C(c2cccc(OC)c2OC)N2CCC(n3c(=O)[nH]c4ccccc43)CC2)cc1 (stereo unspecified),-14%,.,?,.,?,-36%,.,.,.,.
N[C@@H](Cc1ccccc1)P(=O)(O)O,.,-16%[10 µM],.,.,.,.,.,.,.,.
S=C(NCCc1ccccc1)N1Cc2cc(-c3ccccc3)ccc2-n2nncc2C1,-1%,.,?,.,?,-26%,.,.,.,.
COC[C@H]1OC(=O)c2coc3c2[C@@]1(C)C1=C(C3=O)[C@H]2CCC(=O)[C@@]2(C)C[C@H]1OC(C)=O,.,-42%,.,.,.,.,.,.,.,.
COC(=O)C1=C(c2ccc(-c3ccccc3)c(F)c2)C[C@@H]2CC[C@H]1N2C(=O)NCc1cc(C)oc1C(F)(F)F,-5%,.,?,.,1.6µM*,?,?,-15%,?,30%
Cc1ccc(OP(=O)(Oc2ccc(C)cc2)Oc2ccc(C)cc2)cc1,.,-58%,.,.,.,.,.,.,.,.
O=C(Nc1ccc(Cl)cc1)Nc1ccc(Cl)c(Cl)c1,-21%,-83%,?,11µM*,3.2µM*,?,?,21µM*,5.2µM*,94%
Cc1cccc(C)c1-n1nnnc1C(c1cc2ccccc2o1)N1CCC(n2c(=O)[nH]c3ccccc32)CC1 (stereo unspecified),-8%,.,?,.,7.1µM*,5.6µM*,5.8µM*,?,5.8µM*,21%
CCCC[N+](=O)[O-],.,-14%,.,.,.,.,.,.,.,.
COC(=O)C1=C(c2ccc(F)cc2OCc2ccccc2)C[C@@H]2CC[C@H]1N2C(=O)NCc1ccccc1,-21%,.,?,.,?,?,.,.,.,.
Cc1cccc(N)c1C,.,4%,.,.,.,.,.,.,.,.
C[C@@H]1O[C@H](OC2[C@@H](O)[C@H](O)C(O)[C@H](O)[C@H]2O)[C@@H](N)C[C@@H]1N=C(N)C(=O)O (stereo partly specified),.,-12%[10 µM],.,.,.,.,.,.,.,.
CCCC[N+]1(C)[C@H]2CC(OC(=O)[C@H](CO)c3ccccc3)C[C@H]1[C@H]1O[C@H]12 (stereo partly specified),.,.,.,.,.,4%,.,.,.,.
CCc1ccc(CCN2CCCCC2)nc1,.,10%[10 µM],.,.,.,.,.,.,.,.
Fc1cccc(-c2ccc3c(c2)CN(C(=S)NCCc2ccccc2)Cc2cnnn2-3)c1,-1%,.,i,.,11µM*,-31%,?,-29%,?,-7%
COC1CC(C)C(OC)c2cc(O)cc(c2O)NC(=O)C(C)=CC=CC(C)C(OC(N)=O)C(C)=CC(C)C1OC (stereo unspecified),1%,.,?,.,7.1µM*,3.8µM*,0.52µM*,5.2µM*,4.1µM*,22%
O=C1NC2C(=CC(O)C(O)C2O)c2cc3c(c(O)c21)OCO3 (stereo unspecified),-21%,.,?,.,-126%,?,0.018µM*,0.46µM*,0.073µM*,-8%
COc1ccc(-n2nnnc2C(c2cccs2)N2CCC(n3c(=O)[nH]c4ccccc43)CC2)cc1 (stereo unspecified),-3%,.,?,.,?,?,.,.,.,.
